# Assay results published in paper PMC5540273 (PLoS ONE, 2017).
# How the values were obtained:
# [1] = test system: TYK2(JH2domain-pseudokinase)
# VEGFR2 = test system: T1, VEGFR2
# T1 construct: gene KDR
# 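Note: kd values determined as follow-up on hits from a single-replicate KINOMEscan panel screen.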
compound,measurement,setting,value
O=C(NCCNc1ccnc(Nc2ccc(F)cc2)n1)Nc1ccc2c(c1)OCO2 [GSK1379882],Kd,TXK,> 10 µM
CN(C)c1cc(-c2ccc3c(N)n[nH]c3c2)nc(N)n1 [GSK2219329],Kd,TXK,> 10 µM
Nc1n[nH]c2ncc(-c3ccccc3)cc12 [SB-517081],Kd,[1],950 nM
COc1cc(OC)cc(-c2cc3cnc(N)nc3nc2NC(=O)NC(C)(C)C)c1,Kd,TYRO3,> 10 µM
COc1ccc(-c2coc3ccc(-c4nnc(SCc5cccc(C#N)c5)o4)cc23)cc1,Kd,ULK3,> 10 µM
COc1cc2nccc(Nc3ccc(OCc4ccc(NC(C)=O)cc4)cc3)c2cc1OC.Cl [GW440135],Kd,VEGFR2,53 nM
CN1C(=O)C(Nc2cc(Cl)c(O)c(Cl)c2)=C(c2ccc(Cl)cc2)C1=O [SB-404321],Kd,VRK2,> 10 µM
OCCCNc1nccc(-c2c(-c3cccc(C(F)(F)F)c3)nn3cc(C(F)(F)F)ccc23)n1 [GW630813],Kd,WNK4,> 10 µM
